Where “and” joins values, the source holds several entries; their conditions need not be identical. Equal values may be shown once. Inconclusive results are not listed. Calls of active or inactive are those of the source. Calls follow the shape of the dose curve; as a rule, active = well fitted curve in the direction sought with a large enough effect; inconclusive = small, poorly fitted or top-dose-only effect, or another doubt; inactive = no such curve, though single readings can be large; an effect the other way counts as inactive or inconclusive.
What was measured:
[1] = qHTS Screen of the MIPE 4.0 Collection Against Ewings Sarcoma (TC32) (AID 1259256); also: nearly all actives have a fitted effect of over 45% in size
Procedure, shortened: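 Compound titrations go onto adherent log-phase cells 4 h after seeding, incubate 48 h at 37C, then CellTiter-Glo luminescence reports viability relative to DMSO and cell-free controls.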

[2] = P-glycoprotein substrates identified in KB-8-5-11 adenocarcinoma cell line, qHTS therapeutic library screen (AID 1346987); also: nearly all actives have a fitted effect of over 65% in size
Procedure, shortened: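 P-gp-mediated resistance screen: KB-8-5-11 cells treated 72 h with compounds in dose-response. CellTiter-Glo viability.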

[3] = NS1 protein of Zika virus - qHTS assay to identify small molecule inhibitors in human HEK 293 cells (AID 1347053); also: nearly all actives have a fitted effect of over 55% in size
Procedure, shortened: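 HEK 293 cells, seeded 20 h at 37 C, were pretreated with compound 1 h, then infected with ZIKV MR766 (MOI = 0.5) for 24 h. NS1 was read by TR-FRET with two anti-NS1 antibodies, normalized to uninfected and infected wells.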

[4] = qHTS of pediatric cancer cell lines to identify multiple opportunities for drug repurposing: Primary screen for TC32 cells (AID 1347089); also: nearly all actives have a fitted effect of over 60% in size
Procedure, shortened: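 qHTS, TC32, 48 h drug treatment, CellTiter-Glo luminescence as a proxy for metabolically active cells; primary top concentration 46 µM (MIPE 11-pt, NPC 8-pt); confirmatory 11-pt.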

[5] = qHTS of pediatric cancer cell lines to identify multiple opportunities for drug repurposing: Primary screen for DAOY cells (AID 1347090); also: nearly all actives have a fitted effect of over 55% in size
Procedure, shortened: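 Eight- or eleven-point concentration series, 48 h treatment at 37 degrees C in growth media; readout CellTiter-Glo luminescence. Potency and efficacy were taken from the concentration-response curves.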

Measured: Potency
Potency is read from the fitted curve at half-maximal effect.

CC(=O)OCC(=O)[C@@]12N=C(C)O[C@H]1C[C@H]1[C@@H]3CCC4=CC(=O)C=C[C@]4(C)[C@@H]3[C@@H](O)C[C@@]12C
inactive: all assays above

c1cncc(CN2CCC(n3ncc4c(N5CCOCC5)nc(-c5ccc6[nH]ccc6c5)nc43)CC2)c1
active: [1] 5.9 µM | [2] 469 nM and 2.31 µM | [3] 14.8 µM | [5] 18.7 µM

CCN(C(=O)c1c(O)c2c(Cl)cccc2n(C)c1=O)c1ccccc1
inactive: all assays above

COc1ccc(S(=O)(=O)Nc2cccnc2Nc2ccc(O)cc2)cc1
inactive: [1]
active: [2] 418 nM and 920 nM | [4] 8.29 µM

CC(=O)SCC(Cc1ccccc1)C(=O)NCC(=O)OCc1ccccc1 (centres undefined)
inactive: [2] | [3]
active: [1] 0.743 µM | [5] 2.35 µM

C=C1C(=CC=C2CCC[C@]3(C)[C@@H]([C@H](C)CCCC(C)(C)O)CC[C@@H]23)C[C@@H](O)C[C@@H]1O
active: [1] 3.72 µM | [4] 16.5 µM | [5] 4.69 µM
inactive: [2] | [3]

O=C1NC(O)CCN1[C@@H]1O[C@H](CO)[C@H](O)[C@H]1O (some centres undefined)
not listed: [4]
inactive: all other assays above

C[C@@H]1C(=O)O[C@H]2CC34[C@H]5C[C@@H](C(C)(C)C)C36[C@H](OC(=O)[C@@H]6O)O[C@@]4(C(=O)O5)[C@]21O (some centres undefined)
not listed: [4]
inactive: all other assays above
